From PubChem
HTT ATP protect: protects HTT-Q103 PC12 cells, measured by ATP; PC12 HTT-Q103 induced, cytoprotection, ATP luminescence, 40 h; Potency, µM (doses to about 56.4 µM), inactives show cytoprotection (ATP increase), actives largely listed as activators; actives 0.14% (n = 230,000); also: % of control where 0% means no effect; nearly all actives have a fitted effect of over 45% in size
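Huntington model: PC12 line, ecdysone-inducible HTTQ103 exon1–GFP, tebufenozide 100 nM. Test articles in a dose series. Endpoint luminescence from cellular ATP.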
HPGD block: inhibitors of human 15-hydroxyprostaglandin dehydrogenase (HPGD) | P15428 | purified HPGD, NADH fluorescence kinetic, PGE2 substrate | Potency, µM, for the others: top-dose activity change, negative = inhibition, usual class: inhibitors | actives 4.3% (n = 150,000); active = well fitted inhibition curve with a large enough effect, not every such curve was filed as active; inconclusive = small, poorly fitted or top-dose-only effect, or another doubt; inactive = no such curve, though single readings can be large or run the other way; also: % is scaled to controls: 0 for no effect and ±100 for the full control effect
Target sequence (P15428 whole entry, looked up): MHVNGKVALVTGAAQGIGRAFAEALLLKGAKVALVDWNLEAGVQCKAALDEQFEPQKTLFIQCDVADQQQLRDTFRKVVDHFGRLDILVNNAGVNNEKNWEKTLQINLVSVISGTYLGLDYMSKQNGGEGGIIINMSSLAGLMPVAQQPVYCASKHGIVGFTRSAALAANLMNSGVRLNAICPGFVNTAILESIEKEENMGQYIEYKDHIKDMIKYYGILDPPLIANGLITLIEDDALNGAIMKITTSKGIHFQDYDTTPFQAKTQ
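20 nM HPGD preincubated 15 min at room temperature with compound in 50 mM Tris-HCl pH 8, 0.01% Tween 20. Started with 1 mM NAD+ and 30 uM prostaglandin E2; NADH fluorescence (360/450 nm) read 5 times over 30-s intervals, last minus first.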
LMNA splice mod: modulators of lamin A splicing | HeLa LMNA splicing GFP/RFP minigene ratio, 48 h | Potency, µM (doses to about 46.1 µM), inactives show at the top dose ratio change, negative = inhibition, hits mostly inhibitors | actives 0.01% (n = 200,000); active = well fitted inhibition curve with a large enough effect in the signal ratio, with a control signal flat, not every such curve was filed as active; inconclusive = small, poorly fitted or top-dose-only effect, or effect the other way, or a change in a side signal; the % refers to the signal ratio; also: % is scaled to controls: 0 for no effect and ±100 for the full control effect
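S3 HeLa cells stably expressing lamin A-EGFP splicing minigene plus DsRed2, 600 cells/well, 48 h compound exposure at 37C. Laser-scanning cytometry; analysed as GFP (500-530 nm)/RFP (575-640 nm) total intensity ratio; 0.5% DMSO vehicle.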
ALDH1A1 block: blocks purified human ALDH1A1 activity; actives 7.3% (n = 220,000); Purified ALDH1A1, NADH fluorescence, propionaldehyde substrate; P00352; Potency, µM (top dose mostly 75.3 µM), for the others: at the top dose activity, negative = inhibition, actives largely listed as inhibitors; active = well fitted inhibition curve with a large enough effect, not every such curve was filed as active; inconclusive = small, poorly fitted or top-dose-only effect, or another doubt; inactive = no such curve, though single readings can be large or run the other way;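 also: plate controls were no enzyme wells and a reference inhibitor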
Target sequence (P00352 whole entry, looked up): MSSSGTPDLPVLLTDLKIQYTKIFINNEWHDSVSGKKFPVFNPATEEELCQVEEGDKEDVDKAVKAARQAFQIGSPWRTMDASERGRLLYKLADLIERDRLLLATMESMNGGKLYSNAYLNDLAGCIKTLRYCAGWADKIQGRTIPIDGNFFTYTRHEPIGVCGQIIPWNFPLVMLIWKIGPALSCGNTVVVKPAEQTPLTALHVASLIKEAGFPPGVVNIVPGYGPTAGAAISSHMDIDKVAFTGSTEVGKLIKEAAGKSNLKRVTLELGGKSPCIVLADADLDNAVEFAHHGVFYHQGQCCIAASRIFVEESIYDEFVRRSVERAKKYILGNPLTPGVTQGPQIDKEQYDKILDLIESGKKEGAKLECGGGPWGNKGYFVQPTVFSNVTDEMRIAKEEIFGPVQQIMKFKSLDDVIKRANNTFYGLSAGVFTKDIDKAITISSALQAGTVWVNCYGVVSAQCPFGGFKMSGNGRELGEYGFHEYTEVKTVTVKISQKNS
HTT aggregate: inhibitors of mutant huntingtin aggregate formation in PC12 cells | actives 1.1% (n = 220,000) | Potency, µM (titrated, usually from 46.1 µM), for inactives: at the top dose activity change, negative = inhibition, hits mostly inhibitors | PC12 HttQ103-GFP aggregates, Acumen cytometry, 40 h | AID 1688; also: % is scaled to controls: 0 for no effect and ±100 for the full control effect; nearly all actives have a fitted effect of over 60% in size
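Steps: seed 1500 PC12 HTTQ103-GFP cells/well; add tebufenozide, 100 nM final; add compound titration; add ATPLite reagent; quantify GFP aggregates by laser scanning cytometry.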
KinaseGlo FLuc: counter-screen: inhibitors of Kinase-Glo firefly luciferase | Q27757 | Kinase-Glo luciferase, ATP luminescence, 8 min | Potency, µM (series often up to 38.3 µM), for the others: at the highest dose activity change, negative = inhibition, most hits filed as inhibitors | actives 0.28% (n = 200,000) | AID 1379; also: % is scaled to controls: 0 for no effect and ±100 for the full control effect; nearly all actives have a fitted effect of over 60% in size
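Light output from Kinase-Glo luciferase with luciferin and 10 uM ATP in 50 mM imidazole pH 7.2, KCl, MgCl2, Tween 20, BSA; compound pin-delivered, 8-min ambient incubation, then luminescence read.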
Active calls of the source: *; ? = inconclusive; nt = no result shown; [ ] = another dose, or the depositor's remark. Most compounds without a hit are left out; they make up all but 9% or so of the library. Unless noted, calls follow the shape of the dose curve; as a rule, active = well fitted curve in the direction sought with a large enough effect; inconclusive = small, poorly fitted or top-dose-only effect, or another doubt; inactive = no such curve, though single readings can be large; an effect the other way counts as inactive or inconclusive. Potency is read from the fitted curve at half-maximal effect.

SMILES | HTT ATP protect | HPGD block | LMNA splice mod | ALDH1A1 block | HTT aggregate | KinaseGlo FLuc
Cc1ccc(S(=O)(=O)N(C)C(=O)NC(=O)NS(=O)(=O)c2ccccc2)cc1 | 1% | nt | ? | 15% | ? | 1%
O=C(CSc1nnnn1-c1ccccc1)N1CCc2ccccc2C1 | 5% | -10% | -3% | 20µM* | -1% | 4%
O=C(/C=C/c1cccc([N+](=O)[O-])c1)NCCSCc1ccccc1Cl | -17%[10 µM] | -22% | ? | 13µM* | 28% | 0%
CN(Cc1cccc2cnccc12)C(=O)CCc1nnc(CCc2ccccc2)o1 | -7%[10 µM] | nt | 11%[46 µM] | 28µM* | -13%[9.22 µM] | 1%
O=C(O)CSc1nnc(SCc2cccc3ccccc23)s1 | -1% | 16µM* | 4% | ? | 13% | 17%
COc1ncc2nc(-c3ccccc3)c(=O)n(-c3ccccc3)c2n1 | -34% | nt | -3% | ? | nt | nt
COc1ccc(OCC(=O)N2CCN(C(=O)c3ccco3)CC2)cc1 | -11% | -9% | 16% | 10µM* | 22% | 2%
Oc1ccc(Cl)cc1-c1cc(-c2ccccc2)n[nH]1 | -17% | 16µM* | ? | 4% | -16% | 3%
Cc1cc2ccccc2n1CCNC(=O)c1ccc(S(=O)(=O)N2CCCCC2)cc1 | -3%[10 µM] | -19% | ? | 3.2µM* | -31% | -1%
CCCCC(=O)NC(=S)NNC(=O)CC#N | -9% | -21% | 8% | 22µM* | -4% | 0%
COCCNC(=O)CSc1nc2cc(OC)c(OC)cc2c(=O)n1Cc1ccco1 | -14% | -14% | 0% | 2.2µM* | -4% | -8%
CCCCNc1c([N+](=O)[O-])c(=O)n(C)c2ccccc12 | -13%[10 µM] | nt | 15%[46 µM] | -8% | -8%[9.22 µM] | 1%
Cc1ccc2c(c1)C(CCN)C(=O)N2Cc1ccccc1 (configuration not stated) | 0% | -6% | 9% | 32µM* | 13% | 3%
CCC1SC2=NC(C)=C(C(=O)OC)C(c3ccc(C)cc3)N2C1=O (configuration not stated) | -2% | -24% | 6% | 14µM* | 14% | 3%
O=c1c2c(-c3cccs3)csc2ncn1-c1ccccc1 | -7%[1.9 µM] | -11% | -7% | ? | -27% | 1%
CS(=O)(=O)Nc1ccc(C(=O)N2CCCCC2)cc1 | 1%[10 µM] | 14µM* | -16% | ? | -5% | -3%
Cc1cc(C)n(-c2nc(Nc3ccccc3C(F)(F)F)nc(-n3nc(C)cc3C)n2)n1 | 11%[1.9 µM] | -10% | ? | 3% | 10µM* | -3%
N#CCN1CCC(c2cc(-c3ccco3)n[nH]2)CC1 | -29% | nt | -5%[46 µM] | 22µM* | -8% | -2%
Cc1ccc(C2C3=C(CC(C)(C)CC3=O)Nc3[nH]c(=S)[nH]c(=O)c32)cc1 (configuration not stated) | 11%[10 µM] | 18µM* | -9% | 0% | 18% | 2%
CC(=O)c1ccc(OCc2ccc(C(=O)c3ccccc3)cc2)cc1 | 24%[10 µM] | nt | nt | 11µM* | ? | -3%
Cn1c(-c2ccccc2)n[nH]c1=S | 14%[10 µM] | nt | nt | -4% | -15%[9.22 µM] | nt
CC(C(=O)N=c1sc2ccccc2n1C)N1C(=O)C2CC=CCC2C1=O (configuration not stated) | 5%[10 µM] | -19% | 3% | 7% | ? | 0%
Cc1ccc(N2CCN(C(=S)c3ccc(N(C)C)cc3)CC2)cc1 | 3%[10 µM] | 25µM* | ? | 7.9µM* | ? | -1%
COc1cc2c(cc1/C=C1/NC(=O)N(CC(=O)Nc3ccccc3)C1=O)OCO2 | 25%[10 µM] | nt | 12%[46 µM] | 10% | 26%[9.22 µM] | -6%
COc1ccc(NC(=S)N2CCN(c3ccccn3)CC2)cc1OC | 1%[10 µM] | nt | ? | 25µM* | 13% | nt
SMILES | HTT ATP protect | HPGD block | LMNA splice mod | ALDH1A1 block | HTT aggregate | KinaseGlo FLuc
CCn1c(SCC(=O)Nc2cc3oc4ccccc4c3cc2OC)nnc1-c1cccs1 | -10% | -4% | 0% | 13µM* | 1% | -2%
O=C(c1ccccc1)N1CCN(c2nc3ccc([N+](=O)[O-])cc3s2)CC1 | -8% | nt | nt | 10µM* | 21% | 1%
O=C(CCN1C(=O)C2C3C=CC(C3)C2C1=O)N1CCN(c2ccccc2Cl)CC1 (configuration not stated) | -7% | -7% | 8% | 2µM* | 6% | -3%
Cc1sc2ncnc(SCC(=O)NCC(C)C)c2c1C | 9% | 16µM* | -3% | -2% | -18% | -3%
Cc1ccc(CNS(=O)(=O)c2ccc(F)c(C(=O)Nc3ccc(C)c(F)c3)c2)cc1 | nt | nt | -8%[46 µM] | nt | nt | nt
C=CCSC1=NC(N)=C(C#N)C2(CCCCC2)C1C(N)=O (configuration not stated) | 15% | -10% | 8% | ? | 0% | -2%
CN(C)c1ccc(C(=O)OCC(=O)Nc2ccc(N3CCOCC3)cc2)cc1 | -9%[10 µM] | nt | nt | 13µM* | 10%[9.22 µM] | nt
O=C(Nc1sc2c(c1C(=O)O)CCC2)c1ccc(F)cc1 | -76% | nt | -18%[46 µM] | -7% | -10% | -3%
CC(C)(C)NC(=O)C(c1ccncc1)N(C(=O)c1csnn1)C1CC1 (configuration not stated) | 6% | -6% | -2% | 10µM* | 23% | 0%
C=CCN=c1scc(C)n1/N=C/c1ccc(O)c(O)c1 | -8%[10 µM] | nt | -9%[46 µM] | 22µM* | ? | -1%
O=S(=O)(c1ccc(NC(=S)N/N=C/c2ccc(Oc3ccccc3)cc2)cc1)N1CCOCC1 | -10%[10 µM] | nt | nt | ? | 13% | -2%
COc1ccc(C2CC(c3ccc(Cl)cc3)n3nc(N)nc3N2)cc1 (configuration not stated) | -1% | -2% | -1% | 8% | 7% | -2%
CCC(C)c1ccc(NC(=O)CSc2nncn2N)cc1 (configuration not stated) | 7% | -16% | -10% | ? | 15% | -1%
Cc1cc(C)n(CC2CC(=O)N(c3ccc(Cl)cc3)C2=O)n1 (configuration not stated) | 10%[10 µM] | nt | nt | 10% | -6%[9.22 µM] | nt
CCOC(=O)C1(Cc2ccccc2Cl)CCN(S(C)(=O)=O)CC1 | 23%[10 µM] | nt | 1%[46 µM] | 10µM* | 9%[9.22 µM] | 3%
CN(C)CCNC(=O)c1ccc(-n2c(-c3ccccc3)cc3c2CCCCC3)cc1 | nt | nt | -13%[46 µM] | nt | nt | nt
COc1ccc(C)cc1N(CC(=O)Nc1cccnc1)S(=O)(=O)c1ccc(C)cc1 | 12%[10 µM] | nt | 1%[46 µM] | -2% | 7%[9.22 µM] | 1%
Cc1cc(NCCCn2ccnc2)n2nc(C)c(-c3ccccc3)c2n1 | -50% | -13% | 8% | -3% | -9% | -1%
O=C(Nc1ccc2cn[nH]c2c1)c1c(Cl)cccc1Cl | 8%[10 µM] | 22µM* | -11% | -2% | -15% | 2%
COC(=O)N/N=C\c1cccc(OC(=O)c2cccs2)c1 | -17% | nt | nt | -8% | 6% | -2%
COc1ccc(C)cc1-n1nnnc1SCc1nc2ccccc2s1 | -19% | -22% | ? | 11µM* | -28% | -6%
COc1ccc(C(=O)C2CCCN(C(=O)CCc3ccccn3)C2)c(C)c1 (configuration not stated) | 21%[10 µM] | nt | nt | 7% | -2%[9.22 µM] | 4%
CCC(Sc1nc2ccccc2[nH]1)C(=O)Nc1ccc(NC(C)=O)cc1 (configuration not stated) | -31%[1.9 µM] | nt | ? | 3% | 6%[9.22 µM] | 1%
Nc1nc2c(s1)CCc1c-2cnn1-c1ccccc1 | -64% | ? | ? | ? | -13% | -28%
